PubChem BioAssay (NCI)
About 79,000 compounds went through this panel and 15% of them were active in at least one assay; those are over-represented in the sample as a whole. Rule as the data show it: active = growth inhibition above about 70%; inactive = the rest.

Columns and labels:
[1] = NCI Yeast Anticancer Drug Screen. Data for the rad50 strain (AID 155);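 also: 0% = growth of vehicle-only cultures of the same strain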; settings: S. cerevisiae rad50 strain growth inhibition, active compounds read high; at 50.0 µM unless noted
Summary of the method: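 Inhibition values express reduced yeast growth in compound-treated cultures relative to vehicle-treated controls.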

[2] = NCI Yeast Anticancer Drug Screen. Data for the mec2-1 strain (AID 157); settings: S. cerevisiae mec2-1 strain, active compounds read high; at 50.0 µM unless noted
Summary of the method: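 Growth inhibition is read against vehicle-treated controls after compound exposure of the mec2-1 yeast strain, which is defective in DNA damage repair or cell cycle control.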

[3] = NCI Yeast Anticancer Drug Screen. Data for the sgs1 mgt1 strain (AID 161);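 also: 0% = growth of cultures given vehicle only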; settings: S. cerevisiae sgs1 mgt1 strain, active compounds read high; at 50.0 µM unless noted
Summary of the method: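 Yeast cells carrying a defined DNA-repair defect were exposed to test compounds. Growth inhibition was measured relative to vehicle-treated controls.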

[4] = NCI Yeast Anticancer Drug Screen. Data for the cln2 rad14 strain (AID 165);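 also: 0% = growth equal to vehicle treated cultures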; settings: S. cerevisiae cln2 rad14 strain, active compounds read high; at 50.0 µM unless noted
Summary of the method: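 Growth inhibition, relative to vehicle-treated controls, is the read-out. The test organism is a yeast strain with defined genetic alterations, cln2 rad14.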

[5] = NCI Yeast Anticancer Drug Screen. Data for the bub3 strain (AID 167); settings: S. cerevisiae bub3 mutant strain, active compounds read high; at 50.0 µM unless noted
Summary of the method: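 Steps: expose the mutant yeast strain to compound; grow alongside vehicle-treated cultures; measure growth; express inhibition against the vehicle cultures.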

[6] = NCI Yeast Anticancer Drug Screen. Data for the mlh1 rad18 strain (AID 175); settings: S. cerevisiae mlh1 rad18 strain growth inhibition, active compounds read high; at 50.0 µM unless noted
Summary of the method: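 Cells of a genetically altered yeast strain, deficient in DNA damage repair, were treated with compound. Their growth was then compared with that of vehicle-treated cultures to give inhibition.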

Measured: growth inhibition

CCCCCCCCCCCCCCCCCCS(=O)(=O)CC(O)CO (stereo not given)
inactive: [1] -4.45% | [2] 5.2% | [3] -1.4% | [4] 2.4% | [5] -11% | [6] 12.4%

Cc1ccc(S(=O)(=O)NC(=O)NC(C)C(=O)O)cc1 (stereo not given)
inactive: [1] -1.15% | [2] -5.65% | [3] -13.2% | [4] 0.2% | [5] 2.5% | [6] -7.65%

CN(C)c1ccc(S(=O)(=O)OC2C(C3COC(C)(C)O3)OC3OC(C)(C)OC32)cc1 (stereo not given)
inactive: [1] -8.5% | [2] 0.75% | [3] -8.7% | [4] -16.2% | [5] 3.25% | [6] 4.7%

C=CCNC(=S)N/C=C(\C#N)C(N)=O
inactive: [1] -24.4% | [2] -40.3% | [3] -27.2% | [4] -7.15% | [5] -12.6% | [6] -41.5%

NC(=S)N/N=C\c1cccc(O)c1O
inactive: [1] 2.9% | [2] 25.1% | [3] 21% | [4] 7% | [5] 13.4% | [6] 12.7%

CC(=O)OC(C)(C)C#CC(C)(C)OC(C)=O
inactive: [1] -9.95% | [2] -24.4% | [3] -15.4% | [4] 3% | [5] -11.7% | [6] -19.3%

O=C(Nc1cccc(Cl)c1)Oc1c([N+](=O)[O-])cc(Cl)cc1[N+](=O)[O-]
inactive: [1] 13.2% | [2] 6.75% | [3] 21.1% | [4] -12% | [5] 0.15% | [6] 28.3%

c1ccc2c(CC3NCCN3)cccc2c1
inactive: [1] -11.3% | [2] -32.2% | [3] -55.2% | [4] 10.8% | [5] -1.4% | [6] -13%

COC(=O)C1CCC(=O)N1Cc1cccs1 (stereo not given)
inactive: [1] -22.9% | [2] -1.7% | [3] -11.1% | [4] 22.1% | [5] 3.55% | [6] -13.2%

CN(C)c1ccc(/C=C2\C(=O)/C(=C\c3ccc(N(C)C)cc3)c3ccccc32)cc1
inactive: [1] 2.95% | [2] -4.25% | [3] -13.8% | [4] -12.5% | [5] 1.05% | [6] 2.95%

CCN(CC)C(=O)N(O)C1CCCCC1
inactive: [1] -35.4% | [2] 2.2% | [3] -14.9% | [4] 8.05% | [5] 4.75% | [6] -7.2%

O=C1CCC2OC3CCC(=O)N3CN12 (stereo not given)
inactive: [1] 9.8% | [2] 8% | [3] 6.55% | [4] -11.3% | [5] 4.95% | [6] -3.6%

CC(=O)Oc1cc(S(=O)(=O)Nc2n[nH]c(N)n2)c(S)cc1Cl
inactive: [1] -22.8% | [2] -18.3% | [3] -1.2% | [4] 11.7% | [5] -9.55% | [6] 8.45%

CCO[C@@H]1OC(=O)[C@H]2C(c3ccccc3Cl)=NO[C@@H]12
inactive: [1] -33.1% | [2] -30.9% | [3] -13.2% | [4] -6.65% | [5] 14.2% | [6] 0.35%

CCOC(=O)CN1C(=O)/C(=C2\SC(=S)N(CC(=O)OCC)C2=O)SC1=S
inactive: [1] 19.1% | [2] 9.95% | [3] 16.1% | [4] 7.7% | [5] -3.9% | [6] 9.4%

CCOC(OCC)N1C(=O)C2(C(OCC)OCC)CC3C(OC(=O)N3N)c3cccc1c32 (stereo not given)
inactive: [1] -16.4% | [2] 4.15% | [3] -7.45% | [4] -8.95% | [5] -4.75% | [6] -4.4%

NC(=O)Nc1nc2ccccc2[nH]1
inactive: [1] -26.2% | [2] -21.6% | [3] -11.7% | [4] -0.3% | [5] -7.7% | [6] 3.4%

O=C(NCCS)C(=O)NCCS
inactive: [1] -1.55% | [2] 7.9% | [3] 3.65% | [4] 9.7% | [5] -12.7% | [6] -10.2%

CCOC(=O)Cc1nc2ccccc2[nH]1
inactive: [1] 4.4% | [2] -7.85% | [3] -13.2% | [4] -103% | [5] -12.2% | [6] -3.2%

CC(C)(C)C1C=C(Sc2ccccc2)C(=O)O1 (stereo not given)
inactive: [1] 28.8% | [2] 7.3% | [3] 6.25% | [4] 1.8% | [5] 61.2% | [6] 30.1%
